Bioassay records deposited in PubChem by several laboratories.
A selection: hits, their analogues and other compounds. The true share with any hit is near 2.8%.
GASC-1 inh: inhibitors of GASC-1 histone demethylase, primary screen, biochemical, fluorescence, DELFIA europium. Lysine-specific demethylase 4C (Homo sapiens), Q9H3R0. GST-JMJD2C(1-420) H3K9me3 demethylation. inhibition, % at 2.35 µM. 0.069% of 330,000 active. AID 2099, 2009;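 active = more than half of a compound's replicate wells show inhibition beyond 50%, single wells judged on their own value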;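 note: signal counts dimethyl H3K9 product captured on neutravidin plate; 0% = median of DMSO wells and 100% = 0.3 times that DMSO median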
Target sequence (Q9H3R0 1-420 limits assumed): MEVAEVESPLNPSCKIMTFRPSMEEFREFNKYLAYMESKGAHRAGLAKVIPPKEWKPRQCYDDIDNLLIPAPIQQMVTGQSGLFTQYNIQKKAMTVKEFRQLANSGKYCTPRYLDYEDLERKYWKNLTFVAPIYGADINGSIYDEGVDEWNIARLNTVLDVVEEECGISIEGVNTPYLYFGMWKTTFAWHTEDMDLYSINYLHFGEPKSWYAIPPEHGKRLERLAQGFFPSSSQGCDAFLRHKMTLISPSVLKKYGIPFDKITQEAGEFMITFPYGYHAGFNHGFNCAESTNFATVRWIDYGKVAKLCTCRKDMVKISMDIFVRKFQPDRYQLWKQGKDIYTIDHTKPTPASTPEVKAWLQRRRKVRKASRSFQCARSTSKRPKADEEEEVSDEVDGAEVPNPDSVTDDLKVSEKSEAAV
PG9 Ab binder: binders of HIV-1 gp120 antibody PG9, primary screen, biochemical, TR-FRET | 0.43% of 360,000 active | inhibition, % at 6.7 µM | HIV-1 gp120 / PG9 antibody interaction | AID 624416, 2012 | TR-FRET gp120-PG9 antibody binding; in the data active = inhibition above about 8.5%
proKLK7 act: proKLK7 zymogen activators, primary screen, biochemical, fluorescence intensity | Kallikrein-7 (Homo sapiens), P49862 | purified proKLK7, EDANS-DABCYL substrate fluorescence; 100% is mature enzyme control, 0% vehicle | activation, % at 7 µM | 0.9% of 370,000 active;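 active = activation above the mean of all tested compounds plus 3 SD, computed per campaign excluding outliers beyond control limits, cut at about 13% in these data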
NR1D1 modulator: modulators of Rev-erb alpha DNA binding, primary screen, biochemical, FITC-DNA, fluorescence polarization, uHTS | Rev-erbα–FITC-DNA binding, 90 min | activity, % at 10 µM | 0.79% of 370,000 active;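 active = activity above about 14%, limit read from the data; passing the limit was not always enough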;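 note: 0% = DMSO wells with 35 nM protein and 100% = DMSO wells with 750 nM protein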
PP1 counter: PP1-alpha phosphatase inhibitors, primary screen, counter-screen for PP5 inhibitor project, biochemical, fluorescence, OMFP substrate, single point; AID 2235, 2010; purified PP1alpha; Serine/threonine-protein phosphatase PP1-alpha catalytic subunit (Homo sapiens), P62136; 0.9% of 320,000 active; inhibition, % at 6.7 µM;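 active = inhibition above the mean inhibition of all tested compounds plus 3 SD, computed separately for each screening campaign, cut at about 15% in these data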
PP5 primary: PP5 phosphatase inhibitors, primary screen, biochemical, fluorescence; Serine/threonine-protein phosphatase 5 (Homo sapiens), P53041; purified PP5c, OMFP substrate fluorescence; inhibition, % at 6.7 µM; 0.18% of 320,000 active;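 active = inhibition above the campaign's mean inhibition across all tested compounds plus 3 SD, cut at about 9.5% in these data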;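 note: 0% = DMSO only and 100% = 100 µM cantharidin control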
KLK7 act conf: proKLK7 zymogen activators, confirmation, biochemical, fluorescence intensity, triplicate. activation, % at 7 µM. shares compounds with proKLK7 act. purified proKLK7, EDANS-DABCYL substrate fluorescence; scaled: vehicle 0, mature enzyme 100. 68% of 3,200 active;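 active = activation, as change over the incubation, above the mean of all tested compounds plus 3 SD, cut at about 13% in these data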
EDANS interfere: EDANS-DABCYL substrate optical interference, artefact control for kallikrein-7 zymogen activator project, biochemical, fluorescence intensity, high throughput. shares compounds with proKLK7 act. no enzyme, 4 h; solvent 0%, active enzyme control 100%. activation, % at 7 µM. 80% of 3,200 active. AID 686952, 2013;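 active = activation above the all-compound mean plus 3 SD, ignoring values outside control-based bounds, cut at about 4.8% in these data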;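 note: value is the 4 h activation minus the activation read at time zero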
K7 EDANS ctr: EDANS fluorescence interference in dose response, no enzyme; EDANS-DABCYL peptide fluorescence interference; shares compounds with proKLK7 act; 20% of 250 active; EC50, µM;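 active = compounds that raise the fluorescence signal in this interference counterscreen, with EC50 at or below 10 µM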;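 note: intact quenched peptide substrate alone read at 355 nm excitation and 520 nm emission; signal is fluorescence gain from T0 to T4 after four hours at room temperature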
The depositor's hits bear a star; . = no result shown.

SMILES	GASC-1 inh	PG9 Ab binder	proKLK7 act	NR1D1 modulator	PP1 counter	PP5 primary	KLK7 act conf	EDANS interfere	others
Cc1nn(-c2ccccn2)c2nc(-c3cccs3)cc(C(=O)N3CCOCC3)c12	12	1	23*	2	1	2	32*	26*	K7 EDANS ctr=>70
CCn1c2ccccc2c2cc(C=NNC(=O)c3cc(-c4ccc(OC)cc4)n[nH]3)ccc21	.	.	50*	-7	.	.	-13	-32
CCCNc1nc2nc3ccccn3c(=O)c2cc1C(=O)NCCN1CCOCC1	-40	-1	26*	1	0	0	21*	20*
c1cnc2nc(CSc3ncn[nH]3)cn2c1	0	0	48*	4	-2	-5	8	11*
CCCCN(CC)Cc1c(O)ccc2c3c(c(=O)oc12)CCC3	-3	1	62*	-9	-1	-2	68*	72*
CCCc1nc(SCC(=O)Nc2cc(C)on2)c2ccccc2n1	2	1	0	4	0	-1	.	.
Cc1oc2c(CN3CCCC3)c(O)ccc2c(=O)c1-c1ccc(Cl)cc1	-3	1	27*	-3	-4	1	40*	50*
CNC[C@@H](O)c1ccc(O)c(O)c1	.	.	.	2	.	.	.	.
CC(C)CN(CC(C)C)C(=O)c1ccc2c(c1)NC(=O)C(C)(C)O2	.	.	0	-4	.	.	.	.
CC(C)CC(=O)c1c(O)cc(O)c2c1OC1=C(C(=O)C(C)(C)C(=O)C1(C)C)C2CC(C)C (centres undefined)	.	-1	0	-4	.	.	.	.
Cc1ccc(C)c(-n2c3nc(=O)n(C)c(=O)c-3cc3ccccc32)c1	.	-1	28*	0	-4	1	15*	23*
O=C(COC(=O)c1ccccc1C(F)(F)F)NC(=O)NCc1ccco1	-1	-2	0	-1	.	.	.	.
Cc1ccc(C(=O)COC(=O)CSc2cccc3cccnc23)c(C)c1	-4	-1	15*	4	2	3	12	12*
OCCN1C[C@@H](O)[C@@H](O)C(O)C1CO (some centres undefined)	.	.	.	0	.	.	.	.
COc1cccc(-c2ccc(-c3noc(-c4cccs4)n3)c(OC)n2)c1	-3	0	0	12	-2	2	.	.
COC(=O)[C@]12C[C@H](CC(=O)N3CCCCC3)C(=O)N(Cc3ccco3)C1=C[C@H](C1CCCC1)O[C@@H]2C	.	.	0	-3	.	.	.	.
CCc1ccccc1NC(=O)CSc1nc2n[nH]c(C)c2c(=N)n1-c1ccc(OC)cc1	.	-2	31*	-2	.	.	20*	16*	K7 EDANS ctr=3.3*
CCCCC(=O)N(Cc1ccccc1)c1ccccc1C(=O)Nc1cc(OC)ccc1OC	.	.	0	-2	.	.	.	.
CCOC(=O)c1sc(NC(=O)Nc2ccccc2F)nc1C	-7	2	0	4	7	0	.	.
COc1ccc(C2Nc3ccccc3C(=O)N2NS(=O)(=O)c2ccccc2)cc1OC (centres undefined)	-12	-1	17*	6	1	-1	4	9.0*
CC(C)(C)OC(=O)NC1CCN(c2nc(-c3ccc(Br)cc3)cs2)CC1	.	.	.	-1	.	.	.	.
c1ccc2c(c1)nc(N1CCCCC1)c1ccccc12	5	-1	1	-1	-4	-2	.	.
